Data on 34 compounds can be found in the supplement of paper PMC10933113.

Structures are written as SMILES.

The test system of this assay is KeratinoSens (HaCaT ARE-luciferase) cells. The experiment in a line: Nrf2/ARE luciferase activation call in qHTS KeratinoSens assay (1 = active, 0 = inactive).
As to `CCCCCCCCn1cc[n+](C)c1.O=S(=O)([O-])C(F)(F)F`, the “Nrf2/ARE luciferase activation call” value is “not active ARE inducer (skin sensitizer alert) (inactive)”.
The result for `CCC1=C[C@@H]2C[N@](C1)Cc1c([nH]c3ccccc13)[C@@](C(=O)OC)(c1cc3c(cc1OC)N(C)[C@H]1[C@@](O)(C(=O)OC)[C@H](OC(C)=O)[C@]4(CC)C=CCN5CC[C@]31[C@@H]54)C2.O=C(O)C(O)C(O)C(=O)O.O=C(O)C(O)C(O)C(=O)O` reads “active ARE inducer (skin sensitizer alert)”; that for `C[C@@H](C1=C(CCN(C)C)Cc2ccccc21)c1ccccn1.O=C(O)/C=C\C(=O)O`, “not active ARE inducer (skin sensitizer alert) (inactive)”.
As to `CN1CCN(CCCN2c3ccccc3Sc3ccc(Cl)cc32)CC1.O=C(O)/C=C\C(=O)O.O=C(O)/C=C\C(=O)O`, the “Nrf2/ARE luciferase activation call” value was “not active ARE inducer (skin sensitizer alert) (inactive)”.
In the case of `O=C(O)/C=C/C(=O)O.c1ccc(C(O[C@H]2CCCN(CCc3ccc4c(c3)OCO4)C2)c2ccccc2)cc1`, the “Nrf2/ARE luciferase activation call” value was “not active ARE inducer (skin sensitizer alert) (inactive)”.
The result for `Cc1occc1C(=O)Nc1ccc(C(=O)N2CCC(F)(F)/C(=C\C(=O)N3CCC(N4CCCCC4)CC3)c3ccccc32)cc1.Cc1occc1C(=O)Nc1ccc(C(=O)N2CCC(F)(F)/C(=C\C(=O)N3CCC(N4CCCCC4)CC3)c3ccccc32)cc1.O=C(O)/C=C/C(=O)O` reads “not active ARE inducer (skin sensitizer alert) (inactive)”.
Regarding `CCN(CC)CCOC(=O)C1(c2ccccc2)CCCC1.CCN(CC)CCOC(=O)C1(c2ccccc2)CCCC1.O=S(=O)(O)CCS(=O)(=O)O`, the “Nrf2/ARE luciferase activation call” value is “not active ARE inducer (skin sensitizer alert) (inactive)”.
Take `CCn1cc[n+](C)c1C.O=S(=O)([O-])C(F)(F)F`: the “Nrf2/ARE luciferase activation call” value was “not active ARE inducer (skin sensitizer alert) (inactive)”.
The result for `CCN(C(=O)c1cc(C)cc(OC[C@H](C)Nc2ccncc2)c1)C(C)C.Cc1ccc(S(=O)(=O)O)cc1` reads “not active ARE inducer (skin sensitizer alert) (inactive)”.
The result for `CCCC[n+]1ccccc1.O=S(=O)([O-])C(F)(F)F` reads “not active ARE inducer (skin sensitizer alert) (inactive)”; that for `CCCC[n+]1ccccc1C.O=S(=O)([O-])C(F)(F)F`, “not active ARE inducer (skin sensitizer alert) (inactive)”; that for `CCCCCC[n+]1ccccc1.O=S(=O)([O-])C(F)(F)F`, “not active ARE inducer (skin sensitizer alert) (inactive)”.
The result for `CN1C(C)(C)CCCC1(C)C.O=C(O)[C@@H](O)[C@H](O)C(=O)O` reads “not active ARE inducer (skin sensitizer alert) (inactive)”; that for `CC(CN(C)C)CN1c2ccccc2CCc2ccccc21.O=C(O)/C=C\C(=O)O` (centres undefined), “not active ARE inducer (skin sensitizer alert) (inactive)”.
For `CC(C)OC(=O)OCOP(=O)(CO[C@H](C)Cn1cnc2c(N)ncnc21)OCOC(=O)OC(C)C.O=C(O)C=CC(=O)O`, the “Nrf2/ARE luciferase activation call” value is “not active ARE inducer (skin sensitizer alert) (inactive)”.
The value for `NC(CO)(CO)CO.O=C(c1ccccc1)c1ccc2n1CC[C@H]2C(=O)O` was “not active ARE inducer (skin sensitizer alert) (inactive)”; that for `CO[C@@H]1COCC[C@@H]1[NH2+][C@@H]1CC[C@@](C(=O)N2CCc3ncc(C(F)(F)F)cc3C2)(C(C)C)C1.O=C([O-])CCC(=O)O` was “not active ARE inducer (skin sensitizer alert) (inactive)”.
The value for `O=C(O)c1ccc2ccccc2c1O.OCc1cc(C(O)CNCCCCCCOCCCCc2ccccc2)ccc1O` (centres undefined) was “not active ARE inducer (skin sensitizer alert) (inactive)”.
Consider `CCOc1cc(N)c(Cl)cc1C(=O)NCC1CN(Cc2ccc(F)cc2)CCO1.O=C(O)CC(O)(CC(=O)O)C(=O)O` (centres undefined), for which the “Nrf2/ARE luciferase activation call” value was “not active ARE inducer (skin sensitizer alert) (inactive)”.
`COc1ccc(CN(CCN(C)C)c2ccccn2)cc1.O=C(O)/C=C\C(=O)O`: the “Nrf2/ARE luciferase activation call” value is “not active ARE inducer (skin sensitizer alert) (inactive)”.
Regarding `CCC[N+]1(C)CCCC1.O=S(=O)([O-])C(F)(F)F`, the “Nrf2/ARE luciferase activation call” value was “not active ARE inducer (skin sensitizer alert) (inactive)”.
`CCCC[N+]1(C)CCCCC1.O=S(=O)([O-])C(F)(F)F`: the “Nrf2/ARE luciferase activation call” value was “not active ARE inducer (skin sensitizer alert) (inactive)”.
The result for `CC1(C)S[C@@H]2[C@H](NC(=O)Cc3ccccc3)C(=O)N2[C@H]1C(=O)O.CC1(C)S[C@@H]2[C@H](NC(=O)Cc3ccccc3)C(=O)N2[C@H]1C(=O)O.c1ccc(CNCCNCc2ccccc2)cc1` reads “not active ARE inducer (skin sensitizer alert) (inactive)”; that for `O=C(CCC1CCN(Cc2ccccc2)CC1)c1ccc2c(c1)NCCCC2.O=C(O)/C=C/C(=O)O`, “not active ARE inducer (skin sensitizer alert) (inactive)”; that for `CCC(C(=O)OCCOCCN(CC)CC)c1ccccc1.O=C(O)CC(O)(CC(=O)O)C(=O)O` (centres undefined), “not active ARE inducer (skin sensitizer alert) (inactive)”.
On to `C[C@H](N)[C@H](O)c1cccc(O)c1.O=C(O)[C@@H](O)[C@@H](O)C(=O)O`, for which the “Nrf2/ARE luciferase activation call” value is “not active ARE inducer (skin sensitizer alert) (inactive)”.
As to `Cc1ccccc1C(OCCN(C)C)c1ccccc1.O=C(O)CC(O)(CC(=O)O)C(=O)O` (centres undefined), the “Nrf2/ARE luciferase activation call” value was “not active ARE inducer (skin sensitizer alert) (inactive)”.
The result for `CN(C)CCOc1ccccc1Cc1ccccc1.O=C(O)CC(O)(CC(=O)O)C(=O)O` reads “not active ARE inducer (skin sensitizer alert) (inactive)”; that for `CC(=O)c1ccc2c(c1)N(CCCN(C)C)c1ccccc1S2.O=C(O)/C=C\C(=O)O`, “not active ARE inducer (skin sensitizer alert) (inactive)”; that for `Nc1nc(N)nc(-c2cc(Cl)ccc2Cl)n1.O=C(O)/C=C\C(=O)O`, “not active ARE inducer (skin sensitizer alert) (inactive)”.
For the compound `CCOC(=O)Nc1ccc(NCc2ccc(F)cc2)nc1N.O=C(O)/C=C\C(=O)O`, the “Nrf2/ARE luciferase activation call” value is “not active ARE inducer (skin sensitizer alert) (inactive)”.
The result for `CCCC[n+]1ccc(C)cc1.O=S(=O)([O-])C(F)(F)F` reads “not active ARE inducer (skin sensitizer alert) (inactive)”; that for `CCCCn1cc[n+](C)c1C.O=S(=O)([O-])C(F)(F)F`, “not active ARE inducer (skin sensitizer alert) (inactive)”.
Regarding `CCCC[n+]1cccc(C)c1.O=S(=O)([O-])C(F)(F)F`, the “Nrf2/ARE luciferase activation call” value was “not active ARE inducer (skin sensitizer alert) (inactive)”.
